Source: PubChem BioAssay AID2221 (Broad Institute, 2009)
Among all 290,000 compounds or so, about 2,200 (0.76%) were called active. Many of the other results were omitted from the sample, so actives are more common in it than they were. A number with no mark means an inactive call. No stated cut-off is given here; in the data, active means inhibition above about 30%; inconclusive means no clear call, values can overlap the other calls; inactive means below that.

Target: Protein RecA (Mycobacterium tuberculosis (strain ATCC 25618 / H37Rv)) (UniProt P9WHJ3)
Sequence (P9WHJ3 whole entry, looked up): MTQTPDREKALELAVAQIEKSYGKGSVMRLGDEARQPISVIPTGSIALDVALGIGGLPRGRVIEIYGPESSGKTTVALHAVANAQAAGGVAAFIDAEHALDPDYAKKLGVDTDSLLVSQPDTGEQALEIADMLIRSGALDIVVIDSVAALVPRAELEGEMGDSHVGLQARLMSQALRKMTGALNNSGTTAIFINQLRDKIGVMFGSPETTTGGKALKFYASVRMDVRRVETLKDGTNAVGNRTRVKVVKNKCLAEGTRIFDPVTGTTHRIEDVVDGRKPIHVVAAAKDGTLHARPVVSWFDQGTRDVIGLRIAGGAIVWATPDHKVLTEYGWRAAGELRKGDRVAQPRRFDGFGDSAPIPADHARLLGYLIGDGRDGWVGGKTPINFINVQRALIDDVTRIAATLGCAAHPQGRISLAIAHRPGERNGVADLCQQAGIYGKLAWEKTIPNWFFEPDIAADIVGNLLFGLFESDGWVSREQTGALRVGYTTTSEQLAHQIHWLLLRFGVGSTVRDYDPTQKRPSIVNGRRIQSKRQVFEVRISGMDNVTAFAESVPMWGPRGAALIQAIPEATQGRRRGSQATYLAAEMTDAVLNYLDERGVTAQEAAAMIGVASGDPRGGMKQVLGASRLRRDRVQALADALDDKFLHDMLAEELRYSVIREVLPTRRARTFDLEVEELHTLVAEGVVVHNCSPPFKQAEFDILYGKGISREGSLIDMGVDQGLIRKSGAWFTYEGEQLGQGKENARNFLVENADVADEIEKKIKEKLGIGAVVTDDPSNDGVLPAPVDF
Assay: Mtb RecA intein splicing inhibitors, primary screen, biochemical, fluorescence, HTS (AID 2221);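 further: 0% = vehicle wells and 100% = reference inhibitor control wells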
Conditions: cell-free RecA intein splicing, hits give high values, concentration not given here

SMILES | inhibition
Cc1ccc(SCCSc2ncccn2)cc1 | -1.76%
O=C(Nc1ccc(Cl)c(Cl)c1)c1ccccc1NC(=O)C1CC=CCC1C(=O)O (stereo not given) | 0.473%
COc1ccc(Nc2ncc(F)c(N3CCOCC3)n2)cc1 | -0.77%
Cc1ccc(SCc2cc(=O)[nH]c(N3CCCCC3)n2)cc1 | 1.86%
COc1ccc(COC(=O)NC(C(=O)O)c2ccccc2)cc1 (stereo not given) | -3.65%
COc1ccccc1/C=N\Nc1cc(C)nc(-n2nc(C)cc2C)n1 | 0.767%
Cc1[nH][nH]c(=O)c1C(c1ccc(-c2ccc(Cl)cc2)o1)c1c(C)[nH][nH]c1=O | -2.86%
COc1ccc(CNC(=O)CN(c2ccc(OC)c(Cl)c2)S(=O)(=O)c2ccc(C)cc2)cc1 | -0.316%
Cc1cc(C)c2c3c(sc2n1)C(c1ccccc1)C(C#N)=C(N)O3 (stereo not given) | -1.99%
CC1=NN(c2ccccc2)C(=O)C1C(=O)c1ccc([N+](=O)[O-])cc1 (stereo not given) | 5.51%
CCSc1nnc(NC(=O)c2ccc(C)cc2)s1 | 2.42%
S=C(Nc1ccc(Cl)cc1Cl)N1CCCC1 | -0.599%
CCN(C(=O)CSc1nnnn1-c1ccccc1OC)C1CCS(=O)(=O)C1 (stereo not given) | -4.51%
NCCCC[C@@H]1NC(=O)[C@H](CCC(=O)O)NC(=O)c2cc([N+](=O)[O-])cc(I)c2NCC[C@@H](C(N)=O)NC1=O | 0.579%
O=C(Nc1ccccc1)c1ccc(NC(=O)c2cccs2)cc1 | -3.07%
Cc1cccc(NC(=O)NC(=S)NC(=O)c2ccccc2)c1 | 1.58%
Cc1nn(CC(=O)NC2CCCCC2)c(=O)c2cccn12 | -1.92%
CC1(C)CC(=O)C(N=Nc2ccc(S(=O)(=O)N3CCCCCC3)cc2)=C(O)C1 | -0.925%
Cc1ccccc1Nc1c([N+](=O)[O-])ccc2nonc12 | -1.72%
CCn1nnnc1SCC(=O)Nc1ccc(N(C)C)cc1 | -2.84%

SMILES | inhibition
O=C(CN1CCN(S(=O)(=O)c2ccc(Br)cc2)CC1)Nc1ccccc1C(=O)c1ccccc1 | -0.838%
O=c1oc2ccccc2cc1-c1csc(Nc2ccc(O)cc2)n1 | -3.92%
COc1ccccc1C1C(C#N)=C(N)Oc2c1c(-c1ccccc1)nn2-c1ccccc1 (stereo not given) | 35.8% (active)
Cc1nc(CNS(=O)(=O)c2cc([N+](=O)[O-])ccc2C)cs1 | -3.48%
CC(C(=O)c1ccc(-c2ccccc2)cc1)[n+]1cccc(Br)c1 (stereo not given) | 0.227%
Cc1nnc(NC(=O)C(c2ccccc2)c2ccccc2)s1 | 1.12%
CC(=O)Nc1ccc(N2C(=O)CC(Sc3nccc(C)n3)C2=O)cc1 (stereo not given) | -1.08%
O=C(CN1C(=O)C2C3C=CC(C3)C2C1=O)Nc1nc(-c2ccccn2)cs1 (stereo not given) | -1.82%
COc1cccc(CN(C)C(=O)CC23CC4CC(CC(C4)C2)C3)c1OC | 9.37%
Cc1nn(C)c(C)c1NS(=O)(=O)c1ccc(OC(F)(F)F)cc1 | 0.692%
O=C(CSc1nc(Nc2ccccc2)nc(N2CCOCC2)n1)Nc1cc(Cl)ccc1O | 2.06%
Cc1nc2ccccc2nc1N/N=C/c1ccc(O)cc1O | 32% (active)
CC(Oc1cc2oc(=O)c3c(c2cc1Cl)CCCC3)C(=O)NCc1ccncc1 (stereo not given) | 0.148%
N#Cc1c(N2CCCCC2)nc(N)c2c(N)nc(SCC(=O)O)cc12 | 61.1% (active)
CC(=O)C1C(c2cccc(Oc3ccccc3)c2)NC(=O)NC1(O)C(F)(F)F (stereo not given) | -2.89%
COc1ccc(C2NC(=S)NC3=C2CCc2ccccc23)cc1OC (stereo not given) | 45.9% (active)
CCCCCCCCCCOC(=O)Cn1c(COc2ccc(C)cc2)[n+](C)c2ccccc21 | 51.7% (active)
CCOP(=O)(OCC)C(Nc1ccc([N+](=O)[O-])cc1)c1ccc(Cl)cc1 (stereo not given) | 5.51%
COc1ccccc1NC(=O)/C=C/C(=O)O | -1.49%
O=C(CSc1nc2[nH]ncc2c(=O)[nH]1)Nc1ccc(F)cc1 | -1.71%

SMILES | inhibition
O=C(Nc1n[nH]c(C(F)(F)F)n1)c1cccs1 | 51.9% (active)
O=C1C(=O)N(CC2COc3ccccc3O2)c2ccccc21 (stereo not given) | 6.05%
Cc1cc(C)n2nc(CNS(=O)(=O)c3c(F)c(F)c(F)c(F)c3F)nc2n1 | 33% (active)
O=C(c1ccc(Cl)cc1)n1cnc2ccccc21 | 48.8% (active)
COc1ccc(-c2cc(C(=O)n3cnc4ccccc43)c3ccccc3n2)cc1 | 37.7% (active)
CCOCC(=O)NCc1ccc2c(c1)cc(C)n2C | 30.1% (active)
Cc1ccc(-n2c(=O)cc(N3CCN(Cc4ccccc4)CC3)[nH]c2=O)cc1 | -1.51%
COc1ccc(C2CC(c3cccs3)Nc3nnnn32)cc1 (stereo not given) | 2.29%
CCc1cccc2c3c([nH]c12)C(CC)(CC(=O)O)OCC3 (stereo not given) | -3.9%
CC(Oc1cccc(Cl)c1)C(=O)NC1CC(C)(C)NC(C)(C)C1 (stereo not given) | 1.06%
COC(=O)C(C)n1cnc2c(nnn2-c2ccc(F)cc2)c1=O (stereo not given) | -1.59%
CC1=NNC(=O)C1Cc1c(Cl)cccc1Cl (stereo not given) | 90.8% (active)
COc1ccc(NC(=O)C(NC(C)=O)C(=O)NCc2ccccc2Cl)cc1 (stereo not given) | -12.2%
Cc1nnc(SCC(=O)N2CCOCC2)[nH]c1=O | -0.0115%
CCOc1ccc(C2NC(=S)NC3=C2CCc2ccccc23)cc1 (stereo not given) | 15%
Nc1nc(-c2ccccc2)cc(-c2ccccc2)n1 | 6.87%
COc1ccc(-c2cc(C(F)(F)F)nc(S(C)(=O)=O)n2)cc1OC | 42% (active)
CCOc1ccc(N2CC(C(=O)N/N=C/c3sccc3C)CC2=O)cc1 (stereo not given) | -0.809%
CCCC(O)(CCC)C(=O)NN(C(=O)CCl)c1cccc(C)c1 | 18.1%
Cc1cccc(NC(=O)c2nc(S(=O)(=O)Cc3ccccc3)ncc2Cl)c1 | 78% (active)
